Out of some 330,000 compounds screened, about 610 (0.18%) were called active. Inconclusive results (about 2%) are left out. Only a selection was taken, and actives are over-represented in it overall. Values without a mark were called inactive. The call rests on the fitted dose curve.

The values that follow come from PubChem BioAssay AID485353 (National Center for Advancing Translational Sciences (NCATS), 2010).
Potency means the concentration at half of the fitted maximal effect.

The test is described as follows: qHTS of Yeast-based Assay for SARS-CoV PLP. Further: nearly all actives have a fitted effect of over 55% in size. On activity, positive = growth rescue: 0% is about no effect. To be noted: S. cerevisiae expressing SARS-CoV PLpro; Potency: growth rescue; series mostly up to 32.9 µM; activity, positive = growth rescue: at the top concentration. For orientation: qHTS replaces the single test concentration by a dilution series.
Take `Cc1ccc(S(=O)Cc2ccc(C(=O)N3CCN(C4CCCCC4)CC3)o2)cc1` (stereo unspecified): the “activity, positive = growth rescue” value was 2.29%.
For `CCc1ccc(-c2nn(-c3ccccc3)cc2CSC(=N)N)cc1`, the “activity, positive = growth rescue” value was 14.6%.
As to `O=C(OCC1O[C@@H](OC(=O)c2cc(O)c(O)c(O)c2)[C@@H](OC(=O)c2cc(O)c(O)c(O)c2)[C@@H](OC(=O)c2cc(O)c(O)c(O)c2)[C@@H]1OC(=O)c1cc(O)c(O)c(O)c1)c1cc(O)c(O)c(O)c1` (stereo partly specified), the Potency was 5.62 µM (active).
Regarding `COc1ccccc1N1CCN(C(CNC(=O)Oc2ccccc2)c2cccnc2)CC1` (stereo unspecified), the “activity, positive = growth rescue” value is -2.51%.
Still for that read-out and setting: the result for `Nc1nonc1-n1nnc(C(=O)N/N=C\c2ccncc2)c1CN1CCCCC1` reads 1.85%.
As for `COc1ccc(NC(=O)CCS(=O)(=O)c2cc3c(cc2Cl)NC(=O)CO3)cc1OC`, the Potency is 10 µM (active).
Take `CCC(=O)Nc1c(C)n[nH]c1C`: the Potency is 10 µM (active).
As for `COc1cccc(/C=N/NC(=O)c2[nH]nc3c2CCc2ccccc2-3)c1O`, the Potency was 6.31 µM (active).
In the case of `Cc1[nH]n(-c2ccccc2)c(=O)c1/C=N/NC(=O)c1ccoc1C`, the Potency is 2.51 µM (active).
On to `COc1cccc(C(CC(=O)NCCN2CCOCC2)NS(=O)(=O)c2ccc(C)cc2)c1OC` (stereo unspecified), for which the “activity, positive = growth rescue” value is 2.49%.
Same read-out and setting: for `COc1cc(C(=O)N/C(=C\c2cn(C)c3ccccc23)C(=O)N2CCOCC2)cc(OC)c1OC` the value was -0.452%; for `CCCCOc1ccc(NC(=O)[C@@H]2CCCN2C(=O)C2CCN(S(=O)(=O)c3ccc(C)cc3)CC2)cc1`, -8.3%.
Regarding `COc1ccccc1C(=O)NN1C(=O)C2C3C=CC(O3)C2C1=O` (stereo unspecified), the “activity, positive = growth rescue” value was 4.73%.
The same measure, in the same setting: the result for `O=C(c1ccco1)N1CCN(CC(=O)N(C2CCCCC2)C2CCS(=O)(=O)C2)CC1` (stereo unspecified) reads 0.872%; that for `Cc1ccccc1OCc1nnc(SCC(=O)N2c3ccccc3Sc3ccc(Cl)cc32)o1`, -4.39%.
In the case of `CC(C)(Oc1ccc(Cl)cc1)C(=O)OCC(=O)NCCc1ccc(S(N)(=O)=O)cc1`, the “activity, positive = growth rescue” value was 2.28%.
Still for that read-out and setting: the result for `CC1(C)Cc2nc3sc4c(SCC(=O)NC(c5ccccc5)c5ccccc5)ncnc4c3cc2CO1` reads 0.705%; that for `CCN(CC)c1ccc(/C=N/NC(=O)c2cnccn2)c(O)c1`, 4.67%.
In the case of `COc1cccc(NC(=O)c2ccccc2N(Cc2ccccc2)S(C)(=O)=O)c1`, the “activity, positive = growth rescue” value is 4.18%.
Regarding `CC1(c2ccc(Cl)cc2Cl)NC(=O)N(CC(=O)Nc2cccnc2Cl)C1=O` (stereo unspecified), the “activity, positive = growth rescue” value was 0.863%.
Same read-out and setting: the result for `COc1cc(/C=N/NC(=O)c2ccoc2C)ccc1OCCN1CCCCC1` reads -3.16%.
As to `CCOC(=O)c1c(/N=C/C2C(=O)CC(C)(C)CC2=O)sc(C)c1C`, the Potency was 3.16 µM (active).
For the molecule `CC1(C(=O)OCC(=O)Nc2ncc(Cl)cc2Cl)CC1(Cl)Cl` (stereo unspecified), the “activity, positive = growth rescue” value was -3.29%.
In the case of `CCOc1c(Nc2cccc(Cl)c2)c(=O)c1=O`, the “activity, positive = growth rescue” value was -0.74%.
For the molecule `CCN1C(=O)[C@@H]2[C@@H](c3ccc(-c4ccccc4)cc3)N3CCCC[C@@]3(C(=O)OC)[C@@H]2C1=O`, the “activity, positive = growth rescue” value is -2.04%.
The same measure, in the same setting: the result for `CC1CN(S(=O)(=O)c2ccccc2)C(C)CN1S(=O)(=O)c1ccccc1` (stereo unspecified) reads 7.74%; that for `CCOc1cccc(-c2nnc(SCC(=O)NC3CC3)n2C)c1`, -1.58%; that for `O=C(CC1CCCCC1)NCc1ccco1`, -0.144%.
Regarding `O=C(CN1C(=O)NC2(CCCCCCC2)C1=O)NCc1ccc(F)cc1`, the “activity, positive = growth rescue” value is -2.13%.
Still for that read-out and setting: the result for `O=C(Cn1cnc2c(nnn2-c2ccccc2)c1=O)N1CCC(Cc2ccccc2)CC1` reads 1.22%; that for `CCc1cccc(NC(=O)COC(=O)c2cc(=O)c3ccccc3o2)c1`, -5.39%.
With `COc1ccc(NC(=O)C(=O)NCC(c2ccco2)N2CCc3ccccc3C2)cc1` (stereo unspecified), the “activity, positive = growth rescue” value was -16.8%.
Same read-out and setting: the result for `Cc1ccc(SCc2c(C(=O)N/N=C/C3CC=CCC3)nnn2-c2nonc2N)cc1` (stereo unspecified) reads 0.713%; that for `Cc1ccc(S(=O)(=O)n2cccc2CO)cc1`, 1.41%; that for `CCc1ccccc1NC(=O)CN(C)S(=O)(=O)c1ccc2c(c1)c(=O)n(C)c(=O)n2C`, 7.46%.
Regarding `Cc1ccc(C(=O)COC(=O)CCN2C(=O)C3C4CCC(C4)C3C2=O)cc1C` (stereo unspecified), the “activity, positive = growth rescue” value is -3.46%.
In the case of `O=C(NN1C(=O)C2C3C=CC(C3)C2C1=O)c1ccco1` (stereo unspecified), the “activity, positive = growth rescue” value was 15%.
The same measure, in the same setting: the result for `CCCC[C@]12Cc3cc(OC)c(OC)cc3C(O1)C1=C(CC3(CCCCC3)OC1=O)O2` reads 5.12% [at 6.58 µM].
Take `O=C(CSc1cccc2cccnc12)N/N=C/c1cccnc1`: the “activity, positive = growth rescue” value is 2.68%.
Same read-out and setting: the result for `C=CCn1c(SCC(=O)NC)nnc1C12CC3CC(CC(C3)C1)C2` reads -2.6%; that for `CN(c1ccc2nc3ccccc3c(=O)n2n1)C1CCCCC1`, -12.9%; that for `CCC(C)NC(=O)C1CCCN(C(=O)NC2CCCCC2)C1` (stereo unspecified), 2.48%.
Turning to `CC(=O)NC(c1cccs1)c1cc(Br)c2cccnc2c1O` (stereo unspecified), the “activity, positive = growth rescue” value was -0.691%.
Consider `O=C(Cn1cc(/C=N/NC(=O)c2cccc(C(F)(F)F)c2)c2ccccc21)Nc1ccc(F)cc1`, for which the “activity, positive = growth rescue” value is 1.14%.
On the same count and under the same terms, the result for `Cc1cc(NC(=O)CS(=O)(=O)c2cn(C)c3ccccc23)no1` reads 4.32%.
As to `Cn1c(SCC(=O)NC2CCCCC2)nnc1-c1cc2ccccc2o1`, the Potency is 10 µM (active).
Take `CC(NC(=S)Nc1ccccc1)C1COc2ccccc2O1` (stereo unspecified): the Potency is 10 µM (active).
As for `O=C(Nc1ccc(C(=O)O)cc1)/C(=C/c1ccc([N+](=O)[O-])cc1)NC(=O)c1ccccc1`, the “activity, positive = growth rescue” value was 0.0593%.
Still for that read-out and setting: for `CC(C#N)OC(=O)c1cccnc1SCC(=O)Nc1ccc2c(c1)OCO2` (stereo unspecified) the value was -0.388%; for `CC1CCC(NC(=O)CN(C)S(=O)(=O)c2ccc3c(c2)c(=O)n(C)c(=O)n3C)CC1` (stereo unspecified), -0.025%.
In the case of `CC(C)/C=N/NC(=O)c1cc(Br)ccc1O`, the Potency was 10 µM (active).
